The structures appear in SMILES notation. Where “and” joins values, the source holds several entries; their conditions need not be identical. Equal values may be shown once. Inconclusive results are not listed. Where a call stands in place of a potency, no number is given. Calls of active or inactive are those of the source. Calls follow the shape of the dose curve; as a rule, active = well fitted inhibition curve with a large enough effect in the repeat runs; inconclusive = weak or mixed curves; inactive = no such curve, though single readings can be large or run the other way.
Potency is read from the fitted curve at half-maximal effect.

The test can be described thus: qHTS assay to identify small molecule antagonists of the thyroid receptor (TR) signaling pathway (AID 743065). Also: nearly all actives have a fitted effect of over 55% in size. The following applies: GH3.TRE-Luc, T3-stimulated luciferase inhibition, 23.5 h; series mostly up to 70.3 µM. The source says:
U.S. Tox21 Program National Center for Advancing Translational Sciences [NCATS] NIH Chemical Genomics Center [NCGC] U.S. Environmental Protection Agency [EPA] National Institutes of Environmental Health Sciences [NIEHS] National Toxicology Program [NTP] U.S. Food and Drug Administration [FDA] Tox21 Assay Overview: Thyroid receptor (TR), a nuclear hormone receptor, plays an important role in development, proliferation, differentiation, metabolism, brain function, and cardiovascular system. […] To profile the Tox21 10K compound library in TR signaling, a cell-based GH3-TRE-Luc assay (GH3.TRE-Luc cell line, developed by the laboratory of Dr. Albertinka J. Murk, Wageningen University) was used to measure the inhibition of TR. GH3 (rat pituitary tumor) cells stably expressing a TR activity sensor consisting of two TR response elements and a luciferase reporter gene.
Tox21 Assay Protocol Summary: GH3.TRE-Luc cells were dispensed at 1500 cells/4 uL/well into 1536-well white solid bottom plates using a Multidrop Combi dispenser (Thermo Fisher Scientific Inc., Waltham, MA). After the assay plates were incubated at 37 C for 4 hours, 23 nL of library compound or DMSO controls was transferred to the assay plates by a pintool station (Kalypsys, San Diego, CA), followed by addition of 1 ul of T3 (1 nM, final concentration in the wells) to stimulate TR transactivation. The assay plates were incubated at 37 C for 23.5 h, and then 1 uL of CellTiter-Fluor reagent (Promega, Madision, WI) of measuring cytotoxicity was added to each well using a Bioraptr Flying Reagent Dispenser (FRD) workstation (Beckman Coulter, Indianapolis, IN, USA). The plates were incubated at 37 C and 5% CO2 for additional 30 min, and fluorescence intensity was measured by a ViewLux plate reader (PerkinElmer, Shelton, CT). For measuring luciferase reporter gene activity, 4 uL of ONE-Glo Luciferase Assay reagent (Promega) was added to each well using a Bioraptr FRD (Beckman Coulter), followed by 30 min incubation at room temperature. The luminescence intensity of plates was recorded by a ViewLux plate reader (PerkinElmer, Shelton, CT).
For `C=CCOCC(O)CO` (stereo not given), the Potency entry is “inactive”. Then `CCCCCCCCCCOc1cc2c(=O)c(C(=O)OCC)c[nH]c2cc1OCC`, with “inactive”. Turning to `NS(=O)(=O)Cc1noc2ccccc12`, the Potency result is “inactive”. Then `CC[N+](CC)(CC)CCOc1cccc(OCC[N+](CC)(CC)CC)c1OCC[N+](CC)(CC)CC`, with “inactive”; and `CCCCCC(=O)OCCc1ccccc1`, with “inactive”. Then `CC(C)(C)C(=O)c1ccccc1`, with “inactive”; and `CC(=O)OCC(=O)[C@@]1(O)[C@H](C)C[C@H]2[C@@H]3CCC4=CC(=O)C=C[C@]4(C)[C@@]3(F)[C@@H](O)C[C@@]21C`, with “inactive”. As to `OCCc1ccccn1`, the Potency entry was “inactive”. In the case of `CC(C)C[C@@H](N)C(=O)O`, the Potency result is “inactive”. The entry for `CCN[C@H]1C[C@H](C)S(=O)(=O)c2sc(S(N)(=O)=O)cc21` is “inactive”.

For `C[N+]1(C)CCCC(OC(=O)C(O)(c2ccccc2)c2ccccc2)C1` (stereo not given), the Potency result is “inactive”.

For `CCC(C)(CN(C)C)OC(=O)c1ccccc1` (stereo not given), the Potency result is “inactive”. Then `CC1(C)OC[C@@H](COC(=O)CCc2ccc(OC[C@@H](O)CNCCNC(=O)N3CCOCC3)cc2)O1`, with “inactive”; and `CC(C)c1ccc2ncccc2c1`, with “inactive”; and `Nc1ccn([C@@H]2O[C@H](CO)[C@@H](O)C2O)c(=O)n1` (stereo not given in full), with 376 nM (active) and 193 nM (active). The entry for `CCCCN(CCC(=O)OCC)C(C)=O` is “inactive”; for `CCCC[N+](C)(CCCC)CCCC` it is “inactive”. `c1coc(CNc2ncnc3nc[nH]c23)c1`: the Potency entry was “inactive”. Then `O=C(O)CCSCCC(=O)O`, with “inactive”. Regarding `NO`, the Potency result was “inactive”. Turning to `CC[C@H]1OC(=O)[C@H](C)[C@@H](O[C@H]2C[C@@](C)(OC)[C@@H](O)[C@H](C)O2)[C@H](C)[C@@H](O[C@@H]2O[C@H](C)C[C@H](N(C)C)[C@H]2O)[C@](C)(OC)C[C@@H](C)C(=O)[C@H](C)[C@@H](O)[C@]1(C)O`, the Potency entry is “inactive”. Then `c1ccc2sc(SN3CCOCC3)nc2c1`, with “inactive”.

As for `CN1[C@@H]2CC[C@H]1CC(OC(=O)C(O)c1ccccc1)C2` (stereo not given in full), the Potency result was “inactive”. In the case of `C=CC(C)(CCC=C(C)C)OC(=O)CC` (stereo not given), the Potency entry was “inactive”. Then `CCN1C=CN(C)C1C` (stereo not given), with “inactive”.

On to `Nc1ccncc1N`, for which the Potency entry is “inactive”.

Turning to `CCCCCCCCCCCCCCC(=O)O`, the Potency entry was “inactive”. Take `CN(C)[C@@H]1C(=O)C(C(=O)NCN2CCCC2)=C(O)[C@@]2(O)C(=O)C3=C(O)c4c(O)cccc4[C@@](C)(O)C3C[C@@H]12` (stereo not given in full): the Potency entry was “inactive”. Then `Cc1ccc(C(=O)Nc2ccc(S(=O)(=O)O)c3cc(S(=O)(=O)O)cc(S(=O)(=O)O)c23)cc1NC(=O)c1cccc(NC(=O)Nc2cccc(C(=O)Nc3cc(C(=O)Nc4ccc(S(=O)(=O)O)c5cc(S(=O)(=O)O)cc(S(=O)(=O)O)c45)ccc3C)c2)c1`, with “inactive”.

In the case of `CCNS(=O)(=O)c1ccc(C)cc1`, the Potency entry is “inactive”.

`CO[C@@]1(NC(=O)CSC[C@@H](N)C(=O)O)C(=O)N2C(C(=O)O)=C(CSc3nnnn3C)CS[C@@H]21`: the Potency entry was “inactive”.

On to `CCCCc1ccc2c(n1)[C@@H](c1ccc(OC)cc1C[C@H](C)C(=O)O)[C@H](C(=O)O)[C@H]2c1ccc2c(c1)OCO2`, for which the Potency result was “inactive”.

For the compound `C=CC(=O)OCCCl`, the Potency entry is “inactive”. Regarding `CC1=NN(c2cc(S(=O)(=O)O)ccc2Cl)C(=O)C1N=Nc1ccccc1` (stereo not given), the Potency result was “inactive”. Then `O=S(=O)(O)c1cc(O)c(O)c(S(=O)(=O)O)c1`, with “inactive”; and `NC(N)=NCCN1CCCCCCC1`, with “inactive”; and `CCCCCCCC1CCCC1=O` (stereo not given), with “inactive”. The entry for `CC(C)=CCC/C(C)=C/C#N` is “inactive”.

Consider `CCOC(=O)OC(C)OC1=C(C(=O)Nc2ccccn2)N(C)S(=O)(=O)c2ccccc21` (stereo not given), for which the Potency entry is “inactive”. With `CCCC(C)C(=O)OCC` (stereo not given), the Potency result is “inactive”.

(Values after PubChem BioAssay (Tox21).)
